The values that follow come from ChEMBL document CHEMBL3988442, “University of Dundee, Small-Polar-MMV Screening Library” (2021).

Out of some 48,000 compounds screened, about 13,000 (27%) showed an effect of 50% or more. The list shows a part of the results.

This assay has as its system Wolbachia pipientis. The assay can be described thus: Anti-Wolbachia Cell-Based Screen. The assay is classed as functional. Also on record: scale not given: in the data most compounds retested in dose-response had high values. Conditions: 5 µM.
Take `COc1cccc2c1OCCCN(Cc1ncccc1C(=O)O)C2`: the “Percent Effect” value amounted to 13.59%.
On to `CC(C)c1ncc(CN2C[C@@H](CN3CCC(CO)CC3)[C@@H](CO)C2)cn1`, for which the “Percent Effect” value is 1.413%.
On to `c1cncc(O[C@H]2COCCN(CC3CC3)C2)c1`, for which the “Percent Effect” value amounted to -6.13%.
For the compound `CC1(c2[nH]ncc2C(N)=O)CCN(S(=O)(=O)c2ccccc2)CC1`, the “Percent Effect” value came out at 129%.
The value for `CCCc1nnc(N2CCC(N3CCN(CCO)CC3)CC2)o1` was -3.287%; that for `Cc1cccc(-c2nnn3c2COC(CNS(=O)(=O)C2CC2)C3)c1` (centres undefined) was -1.824%.
`Cc1cnn(CC2CCCN2CC(=O)N(C)Cc2cnn(C)c2)c1` (centres undefined): the “Percent Effect” value was -0.6585%.
The same measure for `O=C1CN(c2ccc(CNC(=O)NCc3ccoc3)cc2)CCN1`: 94.29%; for `Cn1nnn(-c2ccc(NS(=O)(=O)c3ccc(Br)cc3)cc2)c1=O`: -3.296%.
Consider `CC(C)n1ccnc1C1CCN(C(=O)c2ccccc2N(C)C)CC1`, for which the “Percent Effect” value was determined as -47.93%.
For `Cc1ccc(NC2CCN(C(=O)CCc3nccs3)CC2)nn1`, the “Percent Effect” value was found to be 139%.
Turning to `Cc1ccc([C@@H]2CN(S(=O)(=O)c3cc(C)ccc3F)C[C@H]2N(C)C)cc1`, the “Percent Effect” value was found to be -17.89%.
Regarding `Fc1cnc(N2CC[C@@H]3O[C@@H](COCc4ccccn4)CC[C@@H]32)nc1.O=C(O)C(F)(F)F.O=C(O)C(F)(F)F`, the “Percent Effect” value is -20.87%.
Consider `Cc1noc(C)c1CN1CCn2c(CN3CCN(C)CC3)cnc2C1.O=C(O)C(F)(F)F.O=C(O)C(F)(F)F.O=C(O)C(F)(F)F`, for which the “Percent Effect” value worked out at -4.762%.
For `Cc1cccc(S(=O)(=O)N2C[C@H]3C[C@H](C(=O)NCC(C)C)[C@@H](C2)O3)c1`, the “Percent Effect” value is -2.145%.
The value for `N#CC1(NC(=O)COC(=O)Cn2cccn2)CCCC1` was 0.9044%; that for `CN1CCC(N(C)C(=O)c2cnc3c(cnn3C3CCCC3)c2)CC1` was 105.6%; that for `Cc1cc(CN(C)C(=O)C(c2ccccc2C)N(C)C)on1` (centres undefined) was -6.719%.
Turning to `CN1CCCC(c2cncc(C(=O)NCc3ccccc3Cl)n2)C1.O=CO` (centres undefined), the “Percent Effect” value is on record as 120.9%.
In the case of `CC1N(CC2CC2)C(=O)COC12CCN(C(=O)c1ccncc1)CC2` (centres undefined), the “Percent Effect” value is recorded as -6.799%.
With `CC(C)n1cnc2ccc(NC(=O)CCCn3cccn3)cc2c1=O`, the “Percent Effect” value is on record as 106%.
Regarding `CN(C)C(=O)CN1CCC2(CCCN(Cc3cccs3)C2)C1=O.O=C(O)C(F)(F)F` (centres undefined), the “Percent Effect” value is recorded as -0.327%.
Turning to `Cn1cc(N2C[C@@H]3CN(CC4CCOCC4)C[C@@H]3C2=O)cn1.O=C(O)C(F)(F)F`, the “Percent Effect” value was found to be -5.316%.
As to `CS(=O)(=O)N1CCC2(CC1)CC(CC(=O)N1CCCC1)c1ccccc12` (centres undefined), the “Percent Effect” value was 5.675%.
For the compound `CC(C)Cc1nc(CCn2ccc(=O)[nH]c2=O)n(-c2ccccn2)n1`, the “Percent Effect” value is reported as 0.8317%.
For `O=S(=O)(NC1CCC2(CC1)OCCO2)c1cccc(Br)c1`, the “Percent Effect” value was -35.45%.
The same measure for `CN(Cc1cnccn1)CC1CCOc2ccccc2C1` (centres undefined): 5.577%; for `O=C(CCN1CCc2cncnc2C1)N1CCc2sccc2C1`: -13.17%.
On to `Cc1cc(NC(=O)NCCc2cccnc2)n(C)n1`, for which the “Percent Effect” value is reported as -22.8%.
Consider `CCOc1ccc(C(=O)N2C[C@H]3CC[C@@H]2CN(C(=O)C2CCC2)C3)cc1`, for which the “Percent Effect” value was -22.33%.
On to `CCSCCC(C)N(C)C(=O)c1ccc2nncn2c1` (centres undefined), for which the “Percent Effect” value is given as 5.422%.
The value for `CC(C)(C)OC(=O)N1CCC[C@H](NCc2cc[nH]c2)C1` was -5.919%; that for `O=C(O)C(F)(F)F.c1csc(CN2CCc3ncnc(C4CCOC4)c3CC2)n1` (centres undefined) was 8.568%; that for `CCOC(=O)CNC(=O)N1CCN(c2ncccn2)CC1` was -13.49%.
On to `NC(=O)CN1CC2(CCC1=O)CCN(Cc1ccc(F)cc1Cl)CC2`, for which the “Percent Effect” value stood at 0.9976%.
With `CC(C)Cc1cc(CNC(=O)c2cccc3c2NCCC3)no1`, the “Percent Effect” value came out at 2.864%.
In the case of `CC(C)N(C)S(=O)(=O)c1ccc2c(c1)CCN(C(=O)c1ccccn1)C2`, the “Percent Effect” value came to 85.52%.
On to `O=C(Nc1ccccc1OCCc1ccccn1)N1CCOCC1`, for which the “Percent Effect” value amounted to 129.1%.
Take `Cc1ccccc1C1CCCN(C(=O)c2c[nH]c(=O)c(Cl)c2)C1` (centres undefined): the “Percent Effect” value is on record as 0.979%.
For `CC(C)CCN1CCC2(CCCN(c3nncs3)C2)C1.O=C(O)C(F)(F)F` (centres undefined), the “Percent Effect” value stood at -9.122%.
In the case of `Cc1cnc(N2CCC3(CC2)CC3CN(C)Cc2cccnc2)nc1.O=C(O)C(F)(F)F.O=C(O)C(F)(F)F` (centres undefined), the “Percent Effect” value is given as 2.289%.
In the case of `CC(=O)N1CC[C@@]2(O)CCCC[C@H]2[C@@H]1c1ccccc1`, the “Percent Effect” value is recorded as 132.1%.
The value for `Cc1cc(C)nc(C2CCCN2C(=O)c2cnccn2)n1` (centres undefined) was 104.9%; that for `COc1ncc(C2(O)CCN(Cc3cc(F)ccc3F)CC2)c(OC)n1.Cl` was 106.6%.
With `Cc1nn(C)c(C)c1S(=O)(=O)NCCn1ccc(-c2cccs2)n1`, the “Percent Effect” value is -20.8%.
Turning to `CCC(CO)N(Cc1cccc(-n2cccn2)c1)Cc1ccccn1` (centres undefined), the “Percent Effect” value is recorded as -1.98%.
Turning to `COC1CCN(CCNc2ncc(Br)cc2C)CC1`, the “Percent Effect” value was 16.05%.
As for `CCn1nc(C)c(CN(CCCN(C)C)Cc2ccccn2)c1C`, the “Percent Effect” value is 80.15%.
On to `Fc1ccc(-c2cnc(CN3CCCC3Cn3cccn3)o2)cc1` (centres undefined), for which the “Percent Effect” value is given as -6.963%.
Turning to `CCc1nc(CCNC(=O)Nc2ccc(C(=O)NC)cc2C)cs1`, the “Percent Effect” value is given as 3.747%.
Turning to `Cc1nnc(NCc2cccnc2N(C)C)c(C#N)c1C`, the “Percent Effect” value is -6.334%.
Take `CCNc1nc2c(s1)C(=O)CN(C(=O)NCCc1ccccc1)C2`: the “Percent Effect” value was -10.47%.
`COc1ccc(/C=C/CN2CCN(c3nccnc3C)CC2)cc1`: the “Percent Effect” value is listed as 1.299%.
As to `Cc1ncsc1CCCn1ccnc1-c1cc2n(n1)CCCNC2`, the “Percent Effect” value is given as -0.1089%.
As to `CC(=O)N1CCCN(c2nccc(-c3c(C)nn(C)c3C)n2)CC1`, the “Percent Effect” value was found to be 41.92%.
Regarding `Cc1nc(C)n(CC2CCCCN2Cc2cnc(C)s2)n1` (centres undefined), the “Percent Effect” value amounted to 97.07%.
Regarding `Cc1nc(CSCCC(=O)NCc2ccc(-n3cncn3)nc2)cs1`, the “Percent Effect” value is 103.5%.
As for `CCOC(C)C(=O)NCc1ccc(N(C)C)cc1` (centres undefined), the “Percent Effect” value is listed as 106.9%.
Take `CCC[C@H]1CN(CCS(C)(=O)=O)C[C@@H]1NC(=O)c1ccccc1F`: the “Percent Effect” value is -18.99%.
On to `CCN(CC)C(=O)[C@@H]1C[C@@H](N)CN1c1nc(N(C)C)nc(C)c1C`, for which the “Percent Effect” value was 7.659%.
Turning to `Cc1ccc(CN2CCC3(CC2)OC(C(=O)N(C)C)c2ccccc23)o1.O=C(O)C(F)(F)F` (centres undefined), the “Percent Effect” value is 8.053%.
Regarding `Cc1ccc(OC2(C(=O)O)CCN(C(=O)c3cc(C)oc3C)CC2)cn1`, the “Percent Effect” value was -11.44%.
In the case of `Cc1csc(C2CCCCN2C(=O)c2c[nH]c(C)n2)n1` (centres undefined), the “Percent Effect” value came to 62.15%.
Consider `Cn1nccc1CNC(=O)Cn1nc(C(F)(F)F)cc1C1CC1`, for which the “Percent Effect” value is given as 104.1%.
On to `CN(C)S(=O)(=O)N1C[C@@H]2CC[C@H](C1)N(Cc1ccc(F)c(F)c1)C2`, for which the “Percent Effect” value was -2.464%.
The value for `CCS(=O)(=O)c1ccc(N2CCC(NC(=O)CC3CCCC3)CC2)cc1` was -9.103%.
In the case of `CC(NC(=O)NCCCn1cncn1)c1ccc2c(c1)OCCO2` (centres undefined), the “Percent Effect” value is 5.809%.
For the compound `COc1cc2ncn(Cc3ncc[nH]3)c(=O)c2cc1OC`, the “Percent Effect” value was determined as 88.22%.
In the case of `CN(C)C(=O)CSc1nnc(CCNC(=O)OC(C)(C)C)o1`, the “Percent Effect” value is recorded as 15.65%.
